Reference: the supplement of paper PMC10849652
Targets with a hit are over-represented here; the source holds about 7,900 in all. About 0.6% of all pairs of compound and target were hits.

Key:
Assay in all cases: log2 fold change, soluble protein after heating vs DMSO (PISA); higher = thermal stabilisation; K562 cells, 10 uM, 30 min; active = over 0.2 and 3.5 SD of the protein, either way, in both replicates (recomputed)
[1] = compound: COC1=CC=C(C=C1)CN2C=CC3=C2C=C(C=C3)C(=O)NO
Outline: (§1)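 K562 cells at 2×10^6 cells/mL were given 10 μM compound for 30 min. Aliquots then went through 3 min of heating across 48°C-58°C, were pooled, and were extracted in PBS with 0.5% NP-40 at 4°C, and the supernatant after 21,000xg for 90 min was quantified by TMTpro 16plex LC-MS/MS with channel sums equalised. Thermal stability relative to control samples, from duplicates, is given as log2 fold change.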

filanesib = compound: CON(C)C(=O)N1N=C(c2cc(F)ccc2F)S[C@@]1(CCCN)c1ccccc1 [filanesib]
Outline: as §1

zotarolimus = compound: CO[C@H]1C[C@@H]2CC[C@@H](C)[C@@](O)(O2)C(=O)C(=O)N2CCCC[C@H]2C(=O)O[C@H]([C@H](C)C[C@@H]2CC[C@H](n3cnnn3)[C@H](OC)C2)CC(=O)[C@H](C)/C=C(\C)[C@@H](O)[C@@H](OC)C(=O)[C@H](C)C[C@H](C)/C=C/C=C/C=C/1C [zotarolimus]
Outline: as §1

idasanutlin = compound: COc1cc(C(=O)O)ccc1NC(=O)[C@@H]1N[C@@H](CC(C)(C)C)[C@](C#N)(c2ccc(Cl)cc2F)[C@H]1c1cccc(Cl)c1F [idasanutlin]
Outline: as §1

alisertib = compound: COc1cc(Nc2ncc3c(n2)-c2ccc(Cl)cc2C(c2c(F)cccc2OC)=NC3)ccc1C(=O)O [alisertib]
Outline: as §1

[2] = compound: COc1cc2nc(-c3cc(F)ccc3O)nc(N[C@@H]3CNC[C@H]3C(C)(C)O)c2cc1OC
Outline: as §1

gefitinib = compound: COc1cc2ncnc(Nc3ccc(F)c(Cl)c3)c2cc1OCCCN1CCOCC1 [gefitinib]
Outline: as §1

[3] = compound: COc1cccc2cc(-c3nc([C@H]4CC[C@H](C(=O)O)CC4)n4ncnc(N)c34)[nH]c12
Outline: as §1

lapatinib = compound: CS(=O)(=O)CCNCc1ccc(-c2ccc3ncnc(Nc4ccc(OCc5cccc(F)c5)c(Cl)c4)c3c2)o1 [lapatinib]
Outline: as §1

pictilisib = compound: CS(=O)(=O)N1CCN(Cc2cc3nc(-c4cccc5[nH]ncc45)nc(N4CCOCC4)c3s2)CC1 [pictilisib]
Outline: as §1

Measured: log2 fold change

SASH1 (UniProt O94885)
inactive: [1] -0.059 | filanesib -0.074 | zotarolimus -0.04 | idasanutlin -0.05 | alisertib 0.009 | [2] -0.161 | gefitinib 0.015 | [3] -0.015 | lapatinib -0.013 | pictilisib 0.073

SCAF8 isoform 2 (UniProt Q9UPN6)
Chain of UniProt Q9UPN6 (Q9UPN6 whole entry, looked up): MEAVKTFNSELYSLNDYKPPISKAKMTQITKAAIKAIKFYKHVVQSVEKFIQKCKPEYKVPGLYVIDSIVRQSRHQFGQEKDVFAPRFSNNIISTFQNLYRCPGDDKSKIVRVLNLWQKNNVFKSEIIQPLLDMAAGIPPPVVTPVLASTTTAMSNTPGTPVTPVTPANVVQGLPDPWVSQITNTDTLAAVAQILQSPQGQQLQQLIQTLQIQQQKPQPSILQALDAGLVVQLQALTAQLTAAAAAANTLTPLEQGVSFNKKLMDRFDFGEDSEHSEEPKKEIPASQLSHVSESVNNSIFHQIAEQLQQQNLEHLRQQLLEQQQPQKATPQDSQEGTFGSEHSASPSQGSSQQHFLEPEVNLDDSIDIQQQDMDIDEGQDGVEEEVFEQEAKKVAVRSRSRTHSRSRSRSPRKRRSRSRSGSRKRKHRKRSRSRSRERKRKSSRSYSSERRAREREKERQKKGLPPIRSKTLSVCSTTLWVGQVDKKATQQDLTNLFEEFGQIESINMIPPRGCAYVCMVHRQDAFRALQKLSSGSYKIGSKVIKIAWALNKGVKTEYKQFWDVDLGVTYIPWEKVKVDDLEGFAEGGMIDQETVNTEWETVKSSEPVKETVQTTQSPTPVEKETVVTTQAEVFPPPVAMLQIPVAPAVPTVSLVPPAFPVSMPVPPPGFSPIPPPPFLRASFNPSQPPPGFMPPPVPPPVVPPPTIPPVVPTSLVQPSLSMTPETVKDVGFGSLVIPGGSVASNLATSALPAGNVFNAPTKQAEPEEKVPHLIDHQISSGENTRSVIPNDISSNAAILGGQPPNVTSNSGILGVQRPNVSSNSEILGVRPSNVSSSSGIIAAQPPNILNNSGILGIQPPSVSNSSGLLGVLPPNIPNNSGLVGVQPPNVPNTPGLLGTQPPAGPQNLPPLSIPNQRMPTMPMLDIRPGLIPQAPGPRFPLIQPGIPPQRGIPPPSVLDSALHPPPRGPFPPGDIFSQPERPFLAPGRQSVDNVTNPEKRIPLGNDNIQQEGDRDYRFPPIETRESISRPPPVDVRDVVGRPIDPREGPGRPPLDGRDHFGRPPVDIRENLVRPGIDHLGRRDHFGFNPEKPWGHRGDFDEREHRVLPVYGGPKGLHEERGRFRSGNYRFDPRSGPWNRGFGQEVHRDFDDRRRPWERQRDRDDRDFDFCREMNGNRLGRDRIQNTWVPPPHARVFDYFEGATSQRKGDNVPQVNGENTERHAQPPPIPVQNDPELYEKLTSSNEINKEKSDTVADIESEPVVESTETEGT
inactive: [1] 0.026 | filanesib 0.002 | zotarolimus 0.022 | idasanutlin -0.003 | alisertib -0.027 | [2] 0.048 | gefitinib 0.058 | [3] 0.015 | lapatinib -0.007 | pictilisib -0.055

RB1 (UniProt P06400)
active: [2] -0.325
inactive: [1] -0.028 | filanesib -0.08 | zotarolimus 0.011 | idasanutlin 0 | alisertib -0.016 | gefitinib 0.006 | [3] 0.052 | lapatinib 0.025 | pictilisib 0.033

SIDT2 isoform 2 (UniProt Q8NBJ9)
inactive: [1] -0.062 | filanesib -0.08 | zotarolimus 0.127 | idasanutlin 0.01 | alisertib 0.082 | [2] -0.065 | gefitinib -0.207 | [3] 0.009 | lapatinib 0.004 | pictilisib 0.044

RAC1 (UniProt P63000)
inactive: filanesib -0.118 | zotarolimus 0.044 | idasanutlin 0.003 | alisertib -0.066 | [2] 0.02 | gefitinib 0.039 | [3] 0.006 | lapatinib 0.004 | pictilisib -0.094
active: [1] 0.474

SEC31A (UniProt O94979)
inactive: [1] 0.01 | filanesib 0.063 | zotarolimus 0.029 | idasanutlin -0.039 | alisertib 0.006 | [2] 0.211 | gefitinib 0.008 | [3] -0.01 | lapatinib -0.036 | pictilisib -0.002

RIC8A isoform 3 (UniProt Q9NPQ8)
inactive: [1] -0.007 | filanesib -0.046 | zotarolimus -0.058 | idasanutlin -0.032 | alisertib 0.159 | [2] -0.095 | gefitinib 0.043 | [3] 0.009 | lapatinib 0.001 | pictilisib -0.002

RARS (UniProt P54136)
inactive: [1] -0.045 | filanesib 0.079 | zotarolimus 0.049 | idasanutlin 0.052 | alisertib -0.059 | [2] -0.032 | gefitinib -0.025 | [3] -0.203 | lapatinib -0.008 | pictilisib -0.07

RANBP2 (UniProt P49792)
Chain of UniProt P49792 (P49792 whole entry, looked up): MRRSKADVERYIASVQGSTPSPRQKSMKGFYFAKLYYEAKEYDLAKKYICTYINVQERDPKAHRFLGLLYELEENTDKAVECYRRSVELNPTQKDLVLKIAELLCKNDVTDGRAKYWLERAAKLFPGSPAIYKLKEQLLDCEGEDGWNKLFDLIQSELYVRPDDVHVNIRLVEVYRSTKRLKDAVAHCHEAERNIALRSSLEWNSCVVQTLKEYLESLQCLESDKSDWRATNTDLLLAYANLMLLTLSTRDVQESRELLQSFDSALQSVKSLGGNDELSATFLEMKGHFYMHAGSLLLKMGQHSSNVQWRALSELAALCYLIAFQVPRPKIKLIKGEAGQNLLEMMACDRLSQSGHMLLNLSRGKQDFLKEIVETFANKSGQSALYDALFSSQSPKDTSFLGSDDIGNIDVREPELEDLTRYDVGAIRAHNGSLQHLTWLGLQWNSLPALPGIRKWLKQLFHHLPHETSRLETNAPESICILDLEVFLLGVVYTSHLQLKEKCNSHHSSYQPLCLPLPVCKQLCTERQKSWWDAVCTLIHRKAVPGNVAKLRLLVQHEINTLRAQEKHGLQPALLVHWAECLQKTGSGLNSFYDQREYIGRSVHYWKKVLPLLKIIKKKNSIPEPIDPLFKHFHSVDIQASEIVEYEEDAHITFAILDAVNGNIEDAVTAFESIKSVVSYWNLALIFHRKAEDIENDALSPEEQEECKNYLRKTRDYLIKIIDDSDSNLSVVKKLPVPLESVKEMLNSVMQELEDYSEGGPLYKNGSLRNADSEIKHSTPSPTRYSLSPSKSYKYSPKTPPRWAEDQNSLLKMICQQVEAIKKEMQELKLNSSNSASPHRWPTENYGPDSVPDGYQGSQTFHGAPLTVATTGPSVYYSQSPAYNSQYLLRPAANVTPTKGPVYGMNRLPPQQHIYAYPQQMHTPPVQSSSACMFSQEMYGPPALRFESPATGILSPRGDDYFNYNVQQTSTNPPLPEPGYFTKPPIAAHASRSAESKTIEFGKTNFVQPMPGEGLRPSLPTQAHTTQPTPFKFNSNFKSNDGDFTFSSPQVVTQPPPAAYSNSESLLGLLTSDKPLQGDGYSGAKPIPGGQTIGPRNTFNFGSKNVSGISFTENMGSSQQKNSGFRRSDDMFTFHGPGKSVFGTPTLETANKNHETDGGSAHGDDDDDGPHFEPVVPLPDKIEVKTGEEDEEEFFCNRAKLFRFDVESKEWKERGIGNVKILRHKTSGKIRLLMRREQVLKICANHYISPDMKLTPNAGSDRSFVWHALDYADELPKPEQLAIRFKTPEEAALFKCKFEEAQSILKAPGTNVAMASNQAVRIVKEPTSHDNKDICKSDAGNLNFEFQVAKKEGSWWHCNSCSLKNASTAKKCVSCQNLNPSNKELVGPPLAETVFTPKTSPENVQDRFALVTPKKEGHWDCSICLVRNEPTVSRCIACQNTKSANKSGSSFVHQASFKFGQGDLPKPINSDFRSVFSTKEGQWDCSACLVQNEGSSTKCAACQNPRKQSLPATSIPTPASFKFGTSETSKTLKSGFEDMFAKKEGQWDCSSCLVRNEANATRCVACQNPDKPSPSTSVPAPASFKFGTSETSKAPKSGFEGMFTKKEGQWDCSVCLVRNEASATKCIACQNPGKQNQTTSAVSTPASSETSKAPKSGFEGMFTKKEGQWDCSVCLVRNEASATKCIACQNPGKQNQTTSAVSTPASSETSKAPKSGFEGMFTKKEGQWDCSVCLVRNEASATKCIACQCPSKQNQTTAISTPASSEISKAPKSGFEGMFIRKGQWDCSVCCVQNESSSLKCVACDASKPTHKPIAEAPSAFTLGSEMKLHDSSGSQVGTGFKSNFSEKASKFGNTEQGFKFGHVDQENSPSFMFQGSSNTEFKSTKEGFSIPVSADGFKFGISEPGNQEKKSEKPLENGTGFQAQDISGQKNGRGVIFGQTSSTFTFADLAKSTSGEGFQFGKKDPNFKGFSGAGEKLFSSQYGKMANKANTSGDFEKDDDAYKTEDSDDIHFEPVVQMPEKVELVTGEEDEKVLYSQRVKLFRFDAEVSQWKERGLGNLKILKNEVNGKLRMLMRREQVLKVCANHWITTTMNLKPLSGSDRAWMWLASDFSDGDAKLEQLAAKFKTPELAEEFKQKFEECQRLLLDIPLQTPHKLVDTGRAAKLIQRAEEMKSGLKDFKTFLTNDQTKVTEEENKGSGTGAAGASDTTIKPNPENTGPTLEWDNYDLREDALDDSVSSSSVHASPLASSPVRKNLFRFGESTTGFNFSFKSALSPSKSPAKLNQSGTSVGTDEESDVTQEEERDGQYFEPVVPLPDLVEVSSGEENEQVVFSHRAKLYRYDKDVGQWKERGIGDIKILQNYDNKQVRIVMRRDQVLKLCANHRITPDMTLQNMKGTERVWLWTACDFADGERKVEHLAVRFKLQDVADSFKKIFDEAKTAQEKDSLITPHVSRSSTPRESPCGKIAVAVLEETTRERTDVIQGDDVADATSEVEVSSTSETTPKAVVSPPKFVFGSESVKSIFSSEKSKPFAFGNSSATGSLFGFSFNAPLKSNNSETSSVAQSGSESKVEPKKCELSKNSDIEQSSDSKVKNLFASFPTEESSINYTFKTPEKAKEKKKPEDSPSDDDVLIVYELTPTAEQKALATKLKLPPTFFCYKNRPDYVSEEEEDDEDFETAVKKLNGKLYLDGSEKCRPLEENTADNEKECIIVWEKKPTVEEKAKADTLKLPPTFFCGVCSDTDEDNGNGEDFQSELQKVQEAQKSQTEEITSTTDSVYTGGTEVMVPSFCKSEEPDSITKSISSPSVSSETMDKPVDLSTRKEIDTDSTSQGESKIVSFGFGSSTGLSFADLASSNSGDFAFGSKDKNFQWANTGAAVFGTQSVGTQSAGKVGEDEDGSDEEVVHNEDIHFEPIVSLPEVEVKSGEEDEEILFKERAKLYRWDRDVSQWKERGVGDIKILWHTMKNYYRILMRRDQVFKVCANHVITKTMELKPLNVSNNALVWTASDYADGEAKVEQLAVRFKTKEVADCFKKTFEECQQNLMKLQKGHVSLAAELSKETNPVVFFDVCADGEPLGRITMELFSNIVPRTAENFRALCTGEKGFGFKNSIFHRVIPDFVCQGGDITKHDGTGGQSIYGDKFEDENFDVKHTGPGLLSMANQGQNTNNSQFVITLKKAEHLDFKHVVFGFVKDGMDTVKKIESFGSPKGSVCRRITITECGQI
inactive: filanesib -0.048 | zotarolimus 0.029 | idasanutlin -0.005 | alisertib 0.079 | [2] 0.044 | gefitinib 0.05 | [3] -0.097 | lapatinib -0.07 | pictilisib -0.002
active: [1] 0.334

SCPEP1 (UniProt Q9HB40)
inactive: [1] 0.078 | filanesib -0.082 | zotarolimus 0.009 | idasanutlin 0.002 | alisertib 0.007 | [2] -0.058 | gefitinib -0.014 | [3] 0.057 | lapatinib -0.021 | pictilisib 0.096

RPA3 (UniProt P35244)
inactive: [1] 0.054 | filanesib -0.038 | zotarolimus 0.056 | idasanutlin -0.064 | alisertib 0.073 | [2] -0.05 | gefitinib -0.01 | [3] -0.048 | lapatinib 0.04 | pictilisib 0.046

RPS9 (UniProt P46781)
inactive: [1] -0.036 | filanesib 0.237 | zotarolimus 0.032 | idasanutlin 0.098 | alisertib -0.101 | [2] -0.083 | gefitinib -0.055 | [3] -0.211 | lapatinib 0.084 | pictilisib -0.195

SEC24A (UniProt O95486)
inactive: [1] 0.029 | filanesib -0.083 | zotarolimus 0.033 | idasanutlin -0.087 | alisertib -0.002 | [2] -0.004 | gefitinib -0.028 | [3] -0.016 | lapatinib -0.021 | pictilisib -0.077

RBM25 (UniProt P49756)
active: [1] 0.285
inactive: filanesib 0.112 | zotarolimus 0.022 | idasanutlin 0.022 | alisertib -0.044 | [2] -0.035 | gefitinib 0.001 | [3] 0.043 | lapatinib -0.024 | pictilisib 0.052

SCO2 (UniProt O43819)
inactive: [1] -0.078 | filanesib 0.039 | zotarolimus 0.057 | idasanutlin -0.099 | alisertib -0.103 | [2] -0.097 | [3] 0.117 | lapatinib 0 | pictilisib -0.015

RPS12 (UniProt P25398)
inactive: [1] -0.009 | filanesib 0.018 | zotarolimus -0.026 | idasanutlin 0.048 | alisertib -0.17 | [2] -0.057 | gefitinib -0.02 | [3] -0.159 | lapatinib 0.062 | pictilisib -0.033

ROCK1 (UniProt Q13464)
inactive: [1] 0.037 | filanesib -0.028 | zotarolimus 0.003 | idasanutlin -0.005 | alisertib 0.067 | gefitinib -0.012 | [3] -0.005 | lapatinib 0.012 | pictilisib -0.012
active: [2] 0.246

RAPGEF4 (UniProt Q8WZA2)
inactive: [1] 0.549 | filanesib 0.053 | zotarolimus -0.078 | idasanutlin 0.021 | alisertib -0.145 | [3] 0.187

SLC12A5 (UniProt Q9H2X9)
inactive: [1] 0.323 | filanesib -0.071 | zotarolimus -0.076 | idasanutlin 0.017 | alisertib 0.299 | [2] -0.097 | [3] 0.124 | lapatinib 0.085

RCOR1 (UniProt Q9UKL0)
inactive: [1] -0.039 | filanesib 0.002 | zotarolimus -0.044 | idasanutlin 0 | alisertib 0.013 | [2] 0.003 | gefitinib -0.002 | [3] 0.015 | lapatinib 0.019 | pictilisib 0.005

RAB3IL1 (UniProt Q8TBN0)
Chain of UniProt Q8TBN0 (Q8TBN0 whole entry, looked up): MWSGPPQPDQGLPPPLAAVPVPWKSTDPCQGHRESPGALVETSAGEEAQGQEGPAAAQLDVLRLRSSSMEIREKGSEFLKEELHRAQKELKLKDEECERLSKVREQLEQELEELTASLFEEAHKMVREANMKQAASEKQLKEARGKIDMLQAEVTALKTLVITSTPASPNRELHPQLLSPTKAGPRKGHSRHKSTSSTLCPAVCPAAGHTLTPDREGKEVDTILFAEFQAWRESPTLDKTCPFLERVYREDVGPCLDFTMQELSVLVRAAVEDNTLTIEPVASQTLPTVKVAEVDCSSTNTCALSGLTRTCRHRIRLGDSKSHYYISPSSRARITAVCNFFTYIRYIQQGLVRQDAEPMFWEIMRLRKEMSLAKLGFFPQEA
inactive: [1] -0.006 | filanesib -0.003 | zotarolimus -0.023 | idasanutlin 0 | alisertib -0.115 | [2] 0.07 | gefitinib 0.033 | [3] 0.038 | lapatinib 0.001 | pictilisib -0.019

RPP25L (UniProt Q8N5L8)
Chain of UniProt Q8N5L8 (Q8N5L8 whole entry, looked up): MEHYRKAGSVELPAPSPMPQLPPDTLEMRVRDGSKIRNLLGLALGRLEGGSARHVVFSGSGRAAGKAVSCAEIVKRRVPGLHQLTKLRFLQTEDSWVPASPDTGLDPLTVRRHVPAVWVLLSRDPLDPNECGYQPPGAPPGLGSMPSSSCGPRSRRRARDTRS
inactive: [1] 0.107 | filanesib 0.012 | zotarolimus -0.002 | idasanutlin 0.069 | alisertib -0.093 | [2] -0.12 | gefitinib 0.054 | [3] -0.068 | lapatinib 0.042 | pictilisib -0.052

RBM33 (UniProt Q96EV2)
inactive: [1] 0.134 | filanesib 0.013 | zotarolimus 0.03 | idasanutlin 0.042 | alisertib -0.031 | [2] -0.078 | gefitinib 0.035 | [3] -0.028 | lapatinib 0.008 | pictilisib -0.044

SCCPDH (UniProt Q8NBX0)
inactive: filanesib 0.139 | zotarolimus 0.349 | idasanutlin 0.025 | alisertib -0.058 | [2] -0.026 | gefitinib -0.016 | [3] 0.076 | lapatinib 0.015 | pictilisib 0.135
active: [1] 0.436

SH2D1B (UniProt O14796)
inactive: [1] 0.129 | filanesib 0.086 | zotarolimus -0.037 | idasanutlin 0.117 | alisertib -0.075 | [2] 0.072 | gefitinib -0.078 | [3] 0.236 | lapatinib 0.053 | pictilisib -0.004

RPS6KA1 isoform 2 (UniProt Q15418)
inactive: [1] 0.087 | filanesib -0.022 | zotarolimus 0.025 | idasanutlin -0.016 | alisertib -0.01 | [2] -0.202 | gefitinib -0.062 | [3] 0 | lapatinib 0.013 | pictilisib -0.053

SERINC3 (UniProt Q13530)
inactive: [1] -0.015 | filanesib -0.222 | zotarolimus -0.062 | idasanutlin 0.136 | alisertib 0 | [2] -0.17 | gefitinib -0.069 | [3] 0.042 | lapatinib -0.181 | pictilisib 0.181

RSPRY1 (UniProt Q96DX4)
inactive: [1] -0.065 | filanesib 0.01 | zotarolimus -0.01 | idasanutlin -0.061 | alisertib -0.051 | [2] -0.006 | gefitinib 0.048 | [3] 0.031 | lapatinib 0.046 | pictilisib 0.054

RHOXF2 (UniProt Q9BQY4)
inactive: [1] 0.017 | filanesib 0.013 | zotarolimus -0.039 | idasanutlin 0.02 | alisertib -0.068 | [2] -0.001 | gefitinib -0.021 | [3] 0.056 | lapatinib -0.028 | pictilisib 0.088

RAVER1 (UniProt E9PAU2)
inactive: [1] 0.032 | filanesib -0.244 | zotarolimus 0.258 | idasanutlin 0.024 | alisertib 0.372 | [2] -0.898 | gefitinib 0.082 | [3] -0.099 | lapatinib 0.049 | pictilisib -0.002
